# Screening data (PubChem BioAssay)
# PTK2B oligo ant: antagonists of Pyk2 self-association, primary screen, Q293 cells, FERM NanoBiT luminescence, HTS; active compounds read low; z-score (the deposit names both 25 µM and 10 µM); hit rate 0.83% among 99,000; AID 1347419, 2020;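 active means Z-score of -3 or lower, scaled per plate to the spread of control and sample wells; inactive means z-score above -3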;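 further: negative z-score means lost luminescence so less FERM oligomerization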
# sdo1 growth: growth rescue of sdo1-depleted yeast, primary screen, S. cerevisiae, bone marrow failure model. AID 817, 2007. z-score at 10 µM. S. cerevisiae sdo1-depleted JHY4D growth rescue, OD600 30 h; active compounds read high; pdr5 snq2 efflux-pump mutant strain. hit rate 0.21% among 140,000;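 active means z-score above 3 at both the 24 hr and the 30 hr optical density reads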;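 further: z-score against mean and SD of all compound wells on the same plate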
# PLK1 PBD inh: Plk1 polo box domain binding inhibitors, primary screen, biochemical, fluorescence polarization | hit rate 0.13% among 97,000 | Plk1 PBD phosphopeptide binding | inhibition, %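 (tested at about 20 µM)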 | AID 693, 2007; in the data active means inhibition above about 34%, passing the limit was not always enough
# Cav32 inh: Cav3.2 calcium influx blockers – cell-based, Fluo-4 calcium fluorescence, FDSS, MLSMR library, primary screen | Voltage-dependent T-type calcium channel subunit alpha-1H (Homo sapiens), O95180 | Cav3.2-expressing cells; active compounds read low | B-score at 10 µM | hit rate 4% among 100,000 | AID 449739, 2010;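 active means single-dose well whose peak fluorescence ratio is a statistical outlier from its plate by either plate-standardised score or position-corrected B-score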
# PLK1 kinase inh: human PLK1 kinase inhibitors, primary screen, biochemical, TR-FRET; inhibition, % at 10 µM; recombinant PLK1 kinase, TR-FRET peptide phosphorylation; hit rate 0.53% among 97,000; Serine/threonine-protein kinase PLK1 (Homo sapiens), P53350;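 active means inhibition of 50% or more in the single-concentration screen; inactive means inhibition below 50%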;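 further: 0% = DMSO max control and 100% = H-89 dihydrochloride min control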
# hDAT+cocaine: changed hDAT dopamine uptake under cocaine IC80, either direction, primary screen, cocaine antagonist project, cell-based, LLC-PK1 hDAT, [14C]-dopamine uptake, MLSMR. AID 449768, 2010. LLC-PK1 hDAT cells, [14C]-dopamine uptake with cocaine IC80; actives deviate in either direction. B-score at 10 µM. hit rate 1.3% among 110,000;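 active means Z score or B-score, a plate-position-corrected score, falls beyond the plate's 99.7% confidence bounds, in either direction; inactive means both scores lie inside the 99.7% bounds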;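 further: scored against the spread of the other compound wells on the same plate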
# Target sequence (Q01959 whole entry, looked up): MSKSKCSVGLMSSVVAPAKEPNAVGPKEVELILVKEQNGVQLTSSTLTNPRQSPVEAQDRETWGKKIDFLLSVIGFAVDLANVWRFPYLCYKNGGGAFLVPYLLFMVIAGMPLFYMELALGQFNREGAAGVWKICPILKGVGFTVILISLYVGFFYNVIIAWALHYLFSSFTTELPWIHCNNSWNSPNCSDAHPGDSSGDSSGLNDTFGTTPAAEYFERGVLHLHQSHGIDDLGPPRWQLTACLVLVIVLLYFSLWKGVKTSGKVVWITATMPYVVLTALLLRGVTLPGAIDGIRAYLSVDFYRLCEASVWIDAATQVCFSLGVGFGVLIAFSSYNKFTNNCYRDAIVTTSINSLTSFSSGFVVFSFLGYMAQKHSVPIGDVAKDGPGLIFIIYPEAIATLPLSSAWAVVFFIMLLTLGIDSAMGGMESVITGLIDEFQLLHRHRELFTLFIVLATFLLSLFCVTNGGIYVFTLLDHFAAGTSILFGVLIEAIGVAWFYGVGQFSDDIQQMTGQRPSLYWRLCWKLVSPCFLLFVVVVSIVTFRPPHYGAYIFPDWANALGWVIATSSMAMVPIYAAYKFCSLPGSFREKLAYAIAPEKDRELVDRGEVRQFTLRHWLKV
# An asterisk follows results filed as active; . = no result given. Rows were chosen to be rich in hits. Some 4.7% of all compounds tested hit in one or more screens of this group.
SMILES,PTK2B oligo ant,sdo1 growth,PLK1 PBD inh,Cav32 inh,PLK1 kinase inh,hDAT+cocaine
Cc1ccc(Cl)cc1N1CCN(Cc2nnnn2C2CCCCC2)CC1,-0.98,-0.85,-8.7,-5.22*,-5.2,0.319
COc1ccccc1-c1nnc(NC(=O)c2ccc(S(=O)(=O)N(C)Cc3ccccc3)cc2)o1,.,-1.08,-9.2,-5.77*,-14.5,-8.6*
Cc1ccc(N=Nc2c(N)[nH]n3c(=O)cc(C)nc23)cc1,.,1.21,.,.,.,.
Cc1cc(NS(=O)(=O)c2ccc(Nc3nc(-c4ccc(O)cc4)cs3)cc2)no1,.,1.25,.,.,.,.
Clc1ccc(Sc2cc(Cl)c(-c3ccccc3)nn2)cc1,-3.43*,-1.88,21.2,-3.02,-11.0,-0.581
COc1ccc(/C=C2\CCc3ccccc3C2=O)cc1Cn1nc(C)cc1C,-1.49,-1.45,-12.0,-4.27*,-3.6,4.9*
COc1ccc(NC(=S)N2CCC(N(C)CC3CCCO3)CC2)cc1Cl (stereo not given),.,0.14,.,.,.,.
CCc1nnc(NC(=O)c2ccc(S(=O)(=O)N(CC)Cc3ccccc3)cc2)o1,-1.38,0.02,-18.3,-4.45*,-8.3,0.375
O=C(CCc1ccccc1)N1CCN(c2ccc(Cl)cc2)CC1,1.66,-1.02,4.0,-5*,-2.5,1.37
CCOc1cc(/C=C2/SC(=Nc3ccccc3)N(Cc3cccnc3)C2=O)ccc1OCC#N,-3.59*,-0.46,10.0,-0.538,4.1,1.12
CCOC(=O)C1=C(C)N(C)C(=O)NC1c1ccccc1OC (stereo not given),-0.05,0.53,-11.3,0.1,-8.9,0.804
O=C(N/N=C/c1cc2ccccc2nc1Cl)/C(=C/c1cccs1)NC(=O)c1ccccc1,-0.62,-0.23,-18.9,-5.87*,-21.2,0.354
COCCNC(=O)C(C#N)c1nc2ccccc2nc1N1CCCCCC1 (stereo not given),0.05,-0.75,-2.1,.,-15.1,.
O=c1cc(-c2ccc([N+](=O)[O-])cc2)nc2cc(-c3ccc(Cl)cc3)[nH]n12,.,-1.22,.,.,.,.
COc1ccc2c(c1)C(C)CC(C)(C)N2C(=O)CSc1nc2ccccc2s1 (stereo not given),-1.6,-1.29,2.7,-7.64*,-13.1,0.518
Cc1ccc(Cn2cc(SCC(=O)Nc3nccs3)c3ccccc32)cc1,.,-0.59,8.8,-5.96*,-12.4,-0.38
O=C(NC1CCCCC1)C(c1ccc2ncccc2c1)N(Cc1ccccc1)C(=O)c1cccs1 (stereo not given),-4.04*,0.14,4.1,-2.74,-12.4,0.17
CCC(C)(C)n1nnnc1C(c1cc2ccc(OC)cc2[nH]c1=O)N1CCc2ccccc21 (stereo not given),0.79,-1.23,-9.4,-3.89*,-6.0,1.08
COc1ccc(CCNc2oc(COc3ccccc3Cl)nc2C#N)cc1OC,.,-0.8,10.9,-5.77*,-24.2,0.464
C=C(C(=O)c1ccccc1)C(CC(=O)c1ccccc1)c1ccccc1 (stereo not given),.,-1.21,.,.,.,.
COc1ccc(C(c2nnnn2C2CCCCC2)N2CCN(c3ccc(OC)cc3)CC2)cc1 (stereo not given),-2.32,-0.2,7.5,-6.4*,-15.1,0.804
O=C(NCc1cccs1)c1ccc([N+](=O)[O-])cc1Cl,.,0.52,.,.,.,.
CC(NC(=O)CN1C(=O)NC(Cc2ccccc2)(Cc2ccccc2)C1=O)C12CC3CC(CC(C3)C1)C2 (stereo not given),-1.19,-1.26,23.6,-5.15*,-7.8,0.0635
COc1cc(C[C@@H](CO)[C@H](CO)Cc2ccc(O)c(OC)c2)ccc1O,.,.,.,-0.327,.,-0.0568
CCOC(=O)c1c(-c2ccc(OC)cc2)csc1/N=C/C1=C(O)CCCC1=O,.,0.33,.,.,.,.
SMILES,PTK2B oligo ant,sdo1 growth,PLK1 PBD inh,Cav32 inh,PLK1 kinase inh,hDAT+cocaine
COc1ccc(-c2nnc(NC(=O)c3ccc(S(=O)(=O)N4CCCc5ccccc54)cc3)o2)cc1,-3.74*,-0.75,32.1,.,-8.0,.
O=C(O)/C=C/C(=O)Nc1ccccc1SC(F)(F)F,-0.12,-0.19,.,.,.,.
CCn1ccc(C(=O)Nc2c(C)nn(Cc3c(F)c(F)c(F)c(F)c3F)c2C)n1,.,0.38,.,.,.,.
O=C1CC(c2nc3ccccc3[nH]2)CN1c1cccc(C(F)(F)F)c1 (stereo not given),.,-0.07,.,-5.44*,.,1.22
COc1ccc(C(=O)c2c(C)c3cc(C)ccc3n2CC(O)CN2CCOCC2)cc1 (stereo not given),.,-1.19,.,.,.,.
O=C(C1CCC1)N1CCC(c2nc3c(nnn3Cc3c(F)cccc3Cl)c(=O)[nH]2)CC1,-1.11,-0.37,4.0,1.3,-8.6,2.75*
CC(=O)CSc1ccc(C(=O)O)cn1,.,-0.52,.,.,.,.
C=CCOC(=O)C1=C(C)NC(C)=C(C(=O)OCC=C)C1c1ccc(O)cc1,-3.46*,.,.,-0.471,.,1.63
O=C(CSc1nnc(-c2ccc(Br)cc2)n1C1CCCCC1)N1CCCC1,-0.48,-1.37,7.1,0.784,-14.0,-0.0852
CCOC(=O)C1=C(CSc2nc3c(cc2C#N)CN(C)CC3)OC(N)=C(C#N)C1c1ccncc1 (stereo not given),.,1.02,.,.,.,.
O=C(NCCC1=CCCCC1)c1ccc(Cl)c(S(=O)(=O)N2CCOCC2)c1,0.44,-0.78,-6.4,-0.00271,-12.9,0.226
CC(=O)Nc1ccc(NCN2C(=O)[C@@H]3[C@H]4CC[C@H](C4)[C@@H]3C2=O)cc1,.,1.88,.,.,.,.
Cc1cc(NS(=O)(=O)c2ccc(NC(=O)c3ccco3)cc2)nc(C)n1,0.87,1.82,-17.7,0.0455,-10.9,-0.451
Cc1ccc(N(C)C(=O)N2CCN(S(=O)(=O)c3c(C)cc(C)cc3C)CC2)cc1,-2.1,2.8,-8.2,-6.01*,-3.6,0.309
CC(=O)Oc1ccc2ccccc2c1C(NC(=O)Cc1ccccc1)c1ccccc1Cl (stereo not given),-4.41*,-1.16,-10.5,-2.2,-2.5,-0.0874
CCCCc1nc(NCCN2CCOCC2)c(C#N)c2c1COC(C)(C)C2,0.59,-1.15,9.8,-0.48,-12.8,2.65*
Cc1ccc(S(=O)(=O)Nc2nc3ccccc3nc2NCc2ccco2)cc1,0.7,-0.9,7.4,-2.47,1.7,1.38
O=C(O)C1CCCCC1C(=O)NCc1ccccc1 (stereo not given),-0.16,0.25,7.8,0.0822,-3.5,0.308
Cc1cccc(NC(=O)CCOc2ccccc2)c1,0.63,-0.07,17.6,0.0527,-17.1,-1.91*
CCc1nnc(NC(=O)CSc2nnc3scc(-c4ccc(C)cc4)n23)s1,1.07,.,-16.4,1.28,-4.7,0.298
c1cnc2ccc(C(c3nnnn3C3CCCCC3)N3CCCCC3)cc2c1 (stereo not given),-1.13,-1.5,19.6,-4.68*,-8.1,0.029
CCOC(=O)c1cccc(C(=O)OCC)n1,0.43,0.5,-24.9,0.0671,-1.2,0.0534
CN(c1ccccc1)S(=O)(=O)c1ccc(NC(=O)c2ccc(-c3ccccc3)cc2)cc1,-0.42,0.06,-15.5,-1.83,-6.2,-1.47
CC1CCC(C(=O)NC(C(=O)N2CCN(c3ccccn3)CC2)C(C)C)CC1 (stereo not given),-0.3,-0.49,1.8,.,3.0,.
